This is a sample that favours compounds with a hit; in the whole collection about 7% have one here.
PI5P4K alpha inh: qHTS for Inhibitors of phosphatidylinositol 5-phosphate 4-kinase (PI5P4K). PI5P4Kalpha enzyme, ADP-Glo luminescence, 60 min; hits give low values. 330,000 tested, 1.2% active. max response, %. Phosphatidylinositol 5-phosphate 4-kinase type-2 alpha (Homo sapiens), P48426. AID 652105, 2013; active = max response of -50% or lower; inconclusive = between -30% and -50%; inactive = -30% or higher; note: value at the top dose of about 77 µM; % is set by controls: 0 for no effect and ±100 for the full control effect
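Controls without substrate or without enzyme flank wells where PI5P4Kalpha converts substrate using 5 microM ATP (final). Incubation lasts 60 minutes at room temperature; ADP formed is read by ADP-Glo luminescence.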
HP1b chromo inh: HTS for Inhibitors of HP1-beta Chromodomain Interactions with Methylated Histone Tails; AlphaScreen HP1-beta / biotin-H3K9me3 peptide binding; Potency, µM (series often up to 114 µM), for inactives: top-dose activity change, negative = inhibition, most hits filed as inhibitors; 390,000 tested, 0.56% active; note: potency is the fitted concentration of half-maximal effect; nearly all actives have a fitted effect of over 70% in size
Target sequence (P83916 whole entry, looked up): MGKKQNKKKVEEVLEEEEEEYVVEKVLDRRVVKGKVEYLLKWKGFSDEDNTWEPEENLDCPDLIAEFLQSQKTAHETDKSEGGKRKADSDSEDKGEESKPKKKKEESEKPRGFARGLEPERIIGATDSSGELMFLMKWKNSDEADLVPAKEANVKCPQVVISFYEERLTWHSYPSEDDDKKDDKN
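Compound inhibition of the preformed complex between 50 nM HP1-beta and 50 nM biotinylated H3K9me3 peptide was read by AlphaScreen. Buffer was PBS pH 7.4 with 0.01% Tween-20. Incubations ran 30 min at room temperature, with 10 ug/mL donor/acceptor beads.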
PLK1 PBD block: qHTS for Inhibitors of PLK1-PDB (polo-like kinase 1 - polo-box domain): Primary Screen. AID 720504, 2013. Serine/threonine-protein kinase PLK1 (Homo sapiens), P53350. Plk1 PBD binding of FITC phosphopeptide, fluorescence polarization. 360,000 tested, 2.8% active. Potency, µM, for inactives: max response, negative = inhibition, usual class: inhibitors; note: potency is the fitted concentration of half-maximal effect; series mostly up to about 57 µM; % is set by controls: 0 for no effect and ±100 for the full control effect; nearly all actives have a fitted effect of over 65% in size
Target sequence (P53350 whole entry, looked up, the tested form may be a part): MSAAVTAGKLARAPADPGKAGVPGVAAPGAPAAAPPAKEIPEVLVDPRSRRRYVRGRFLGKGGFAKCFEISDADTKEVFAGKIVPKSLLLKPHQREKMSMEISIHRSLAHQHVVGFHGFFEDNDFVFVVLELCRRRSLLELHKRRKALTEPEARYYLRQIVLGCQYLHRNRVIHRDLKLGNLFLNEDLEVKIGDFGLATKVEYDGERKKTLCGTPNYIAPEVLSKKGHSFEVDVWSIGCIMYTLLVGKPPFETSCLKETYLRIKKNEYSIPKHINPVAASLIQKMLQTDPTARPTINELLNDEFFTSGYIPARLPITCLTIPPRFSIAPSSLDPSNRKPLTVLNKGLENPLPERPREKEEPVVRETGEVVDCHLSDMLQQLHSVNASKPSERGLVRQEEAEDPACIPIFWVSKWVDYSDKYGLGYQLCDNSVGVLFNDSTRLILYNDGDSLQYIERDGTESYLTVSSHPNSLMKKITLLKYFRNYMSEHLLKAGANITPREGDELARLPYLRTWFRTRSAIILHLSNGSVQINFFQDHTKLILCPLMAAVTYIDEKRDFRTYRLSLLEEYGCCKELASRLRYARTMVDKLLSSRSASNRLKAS
KAT2A inh: qHTS Assay for Inhibitors of GCN5L2; Potency, µM (top dose mostly 58.9 µM), for the others: at the top dose activity change, negative = inhibition, actives largely listed as inhibitors; AID 504327, 2011; 390,000 tested, 0.21% active; GCN5L2 HAT assay, ThioGlo1 CoA-SH fluorescence; note: potency is the fitted concentration of half-maximal effect; % is set by controls: 0 for no effect and ±100 for the full control effect
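Enzyme at 20nM final was mixed with library compounds for 15 min at room temperature. Peptide H3(1-25) at 75uM, acetyl-CoA at 70uM and ThioGlo1 at 50uM were then added. Plates were read immediately and after 20 min (Ex340nm/Em540nm).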
BAZ2B inh: qHTS Assay for Inhibitors of BAZ2B; Bromodomain adjacent to zinc finger domain protein 2B (Homo sapiens), Q9UIF8; AlphaScreen BAZ2B-H3K14Ac peptide displacement; Potency, µM (series often up to 114 µM), for the others: at the top dose activity change, negative = inhibition, most hits filed as inhibitors; 360,000 tested, 4.4% active; note: potency is the fitted concentration of half-maximal effect; % is set by controls: 0 for no effect and ±100 for the full control effect; nearly all actives have a fitted effect of over 60% in size
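BAZ2B (50 nM) with biotin-H3(5-23)K14Ac peptide (50 nM) in PBS pH 7.4, 0.01% Tween-20, preformed 30 min, then compound 30 min at room temperature; top concentration 110uM. AlphaScreen streptavidin donor/nickel chelate acceptor beads (10 ug/mL final), 20 min dark, signal read.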
JMJD2A Tudor: qHTS Assay for Inhibitors of JMJD2A-Tudor Domain. 390,000 tested, 4.4% active. Lysine-specific demethylase 4A (Homo sapiens), O75164. Potency, µM (series often up to 114 µM), for inactives: at the top dose activity change, negative = inhibition, hits mostly inhibitors. AlphaScreen JMJD2A-Tudor / H3K4me3 peptide binding; note: potency is the fitted concentration of half-maximal effect; % is set by controls: 0 for no effect and ±100 for the full control effect; nearly all actives have a fitted effect of over 50% in size
* hit, by the source's call; ? = inconclusive; . = not tested or not shown; [ ] = remark or other dose. Unless noted, calls come from the whole dose curve; as a rule, active = well fitted curve in the direction sought with a large enough effect; inconclusive = small, poorly fitted or top-dose-only effect, or another doubt; inactive = no such curve, though single readings can be large; an effect the other way counts as inactive or inconclusive.

SMILES | PI5P4K alpha inh | HP1b chromo inh | PLK1 PBD block | KAT2A inh | BAZ2B inh | JMJD2A Tudor
CC(/C=C/c1ccco1)=N\NC(=O)CNc1ccc2ccccc2c1 | -23.8 | -20.0% | -6.9% | -13.3% | 35.5µM* | ?
COc1ccc(C(=O)Nc2cc(OC)cc3cccnc23)cc1 | 19.7 | 52.0% | -6.5% | -3.8% | -7.1% | 4.7%
COc1cc(/C=C/C(=O)OCC(=O)N2CCCc3ccccc32)ccc1OC(F)F | 8.3 | -8.4% | -4.5% | -9.7% | 1.8% | -16.3%
CCOC(=O)CCCCC(=O)c1[nH]c(=O)[nH]c1CSc1nc(C)cc(=O)[nH]1 | . | 18.2% | -16.4% | 0.4% | 50.1µM* | ?
C=CCn1c(SCC(=O)Nc2ccc(F)cc2)nc2cc(C(=O)O)ccc2c1=O | -51.0* | 29.4% | -9.9% | -2.9% | -9.7% | 0.7%
O=C1NC(=O)C(=Cc2ccc(Cl)c(Cl)c2)S1 | -26.0 | 22.5% | -18.0% | . | . | -10.3%
CCOC(=O)c1nn(-c2ccc(C)c(C)c2)c(=O)c2c(N)scc12 | 1.2 | -28.8% | 16.8µM* | ? | 56.2µM* | 22.4µM*
COc1cc(C(N)=O)cc(Br)c1OC | 1.1 | 23.1% | 1.7% | 1.3% | 6.6% | 2.9%
COc1ccc(NC(=O)C2=C(C)Nc3nc(SCc4ccccc4C)nn3C2c2cc(OC)c(O)c(OC)c2)cc1 (configuration not stated) | . | 32.5% | . | -15.2% | 79.4µM* | -9.9%
Cc1occc1C(=O)Nc1cccc(Cl)c1Cl | -10.7 | 19.0% | -8.9% | -2.8% | -7.4% | -14.1%
c1ccc(-c2cc(N3CCOCC3)nc3ccccc23)cc1 | . | 8.7% | 0.0% | . | 50.1µM* | 3.16µM*
O=[N+]([O-])c1c(O)c(Cl)cc(Cl)c1Cl (tested in a mixture with another compound) | -17.1 | -12.5% | -16.6% | . | . | -14.5%
Cn1cccc1/C=N/NC(=O)c1ccccn1 | -12.4 | -7.7% | 23.8µM* | -14.5% | 35.5µM* | ?
S=C(NCCCN(Cc1ccc(Cl)c(Cl)c1)c1ccc(Br)cn1)NCCc1cnc[nH]1 | . | . | . | . | . | 39.8µM*
Cc1cccc(NCc2ccccc2O)c1C | 11.2 | 0.6% | 1.0% | -1.2% | -37.4% | ?
CN(C)c1ccc(NC(=O)CSc2nnc(C3CCCCC3)n2N)cc1 | -3.2 | 19.0% | -10.2% | -4.6% | ? | ?
C=CCOc1cccc(C(=O)Nc2ncn[nH]2)c1 | -2.9 | 28.8% | 1.1% | -9.1% | 56.2µM* | -11.6%
CCc1cc(-c2n[nH]c(=S)n2Cc2ccccc2)cs1 | 2.4 | -4.5% | -8.7% | -7.4% | -23.6% | 56.2µM*
O=C(CCCN1C(=O)/C(=C\c2ccccc2)SC1=S)Nc1ccc(C(=O)O)cc1 | -6.2 | -23.1% | -21.3% | 2.4% | -26.4% | ?
C/C(=N\NC(=S)NCCc1ccccc1)c1cccc(Br)c1 | 24.6 | -13.7% | 1.5% | 0.6% | 39.8µM* | -22.4%
CCOc1ccc(CNC(=O)c2sc3nc(C)cc(C)c3c2-n2cccc2)cc1 | . | -1.5% | . | -8.7% | -0.6% | -26.2%
CCN(CC)c1ccc(C(=O)NNC(=O)CCl)cc1 | -7.7 | 28.8% | -14.8% | -6.3% | ? | -21.9%
O=[N+]([O-])c1cc(-c2ccc(/C=N/c3nc4ccccn4c3-c3ccco3)o2)ccc1Cl | ? | -16.9% | -2.9% | -23.3% | 44.7µM* | ?
Cc1ccc(NC(=O)CSCc2cc(=O)n3nc(C4CC4)sc3n2)cc1 | -3.1 | 14.7% | 23.8µM* | 0.7% | -19.6% | 31.6µM*
S=C(NCCCc1cnc[nH]1)NCCCN(Cc1ccc(Cl)cc1)c1cc(-c2ccccc2)ccn1 | . | ? | . | . | . | 56.2µM*
SMILES | PI5P4K alpha inh | HP1b chromo inh | PLK1 PBD block | KAT2A inh | BAZ2B inh | JMJD2A Tudor
COCCN(C(=S)Nc1cc(C)cc(C)c1)C(C)c1ccco1 (configuration not stated) | 1.3 | 8.8%[57 µM] | -11.8% | -7.0% | -22.3% | -12.8%
CC(C)CC(=O)O/N=C1\C(=O)N(c2ccccc2)c2ccccc21 | 5.2 | -14.2% | 29.9µM* | -10.2% | -4.6%[57.1 µM] | -17.1%[11.4 µM]
CC1CN(Cc2csc(-c3ccc(Cl)cc3)n2)CC(C)O1 (configuration not stated) | 2.7 | ? | -5.2% | -7.8% | 50.1µM* | 10µM*
COc1ccc(-c2n[nH]c(=S)n2-c2ccc(C)cc2)cc1OC | -1.2 | 26.5% | -11.5% | -25.1% | -13.9% | 6.31µM*
CCOC(=O)c1ccc(NC(=O)COc2cccc3c(=O)n(C)ccc23)cc1 | . | 13.7% | . | -5.1% | -38.4% | -18.2%
COc1ccc(C(=O)NCC(c2cccnc2)N2CCN(c3ccccc3OC)CC2)cc1 (configuration not stated) | . | 4.7% | . | -8.0% | -19.6% | -27.0%
Cc1cc(NC(=O)c2cc(-c3cccc(Cl)c3)on2)n(-c2ccccc2)n1 | . | 36.3% | . | -0.4% | 3.7% | -24.2%
CCCN1CCCc2ccccc21 | . | 11.9% | -1.8% | -4.9% | ? | -35.2%
CCc1c(C)nc2ncnn2c1N1CCC(C(=O)NCc2cccc(OC)c2)CC1 | . | -16.6% | 26.7µM* | -4.9% | -1.9% | ?
Cc1nnc(SCc2cc(=O)n3cccc(C)c3n2)s1 | . | 27.3%[57 µM] | . | -3.7% | 13.2% | -7.1%
CCc1ccc(NC(=O)CN2C(C(=O)OC)=C(c3ccccc3)c3ccccc3S2(=O)=O)cc1 | . | 15.1% | . | -22.2% | -5.6% | -5.5%
O=C(c1cccc(Cl)c1)N1CCN(Cc2ccncc2)CC1 | -8.9 | ? | -7.4% | 0.1% | 50.1µM* | ?
CCc1nnc(NS(=O)(=O)c2ccc(Nc3ccc4nonc4c3[N+](=O)[O-])cc2)s1 | -12.2 | -4.9% | -28.1% | -6.5% | -34.6% | -12.8%[11.4 µM]
N#CC1=C2Nc3ccccc3N2C(=O)NC1(c1ccccc1)C(F)(F)F (configuration not stated) | -7.8 | ? | 23.8µM* | -4.8% | 4.2% | 56.2µM*
Cc1ccc(C(=O)OCC(=O)N2CCC(c3ccccc3)=N2)cc1 | -0.4 | 23.9% | 2.7% | -7.2% | . | 0.0%

Screening results deposited in PubChem by National Center for Advancing Translational Sciences (NCATS).
